Assay results reported in PubChem BioAssay (NCATS).
Inconclusive results are not listed. Active and inactive are the calls of the source. Calls follow the shape of the dose curve; as a rule, active = well fitted inhibition curve with a large enough effect; inconclusive = small, poorly fitted or top-dose-only effect; inactive = flat fitted curve, though single readings scatter.

Experiments:
Assay in all cases: qHTS profiling for inhibitors of Plasmodium falciparum proliferation (AID 504749); also: nearly all actives have a fitted effect of over 60% in size
Conditions in all cases: P. falciparum in erythrocytes, SYBR Green DNA, 72 h; series mostly up to 28.7 µM
CP211 = tested on: CP211
Summary of the method: (§1)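 Three-day growth assay of blood-stage parasites in erythrocytes (0.3% parasitemia, 2.5% hematocrit) at 37 C, 5% CO2, quantified by SYBR Green DNA staining after overnight detergent lysis.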

CP215 = tested on: CP215
Summary of the method: as §1

CP217 = tested on: CP217
Summary of the method: as §1

CP237 = tested on: CP237
Summary of the method: as §1

CP238 = tested on: CP238
Summary of the method: as §1

CP247 = tested on: CP247
Summary of the method: as §1

CP250 = tested on: CP250
Summary of the method: as §1

CP252 = tested on: CP252
Summary of the method: as §1

CP256 = tested on: CP256
Summary of the method: as §1

CP260 = tested on: CP260
Summary of the method: as §1

CP262 = tested on: CP262
Summary of the method: as §1

CP265 = tested on: CP265
Summary of the method: as §1

CP266 = tested on: CP266
Summary of the method: as §1

CP268 = tested on: CP268
Summary of the method: as §1

CP269 = tested on: CP269
Summary of the method: as §1

CP286 = tested on: CP286
Summary of the method: as §1

CP291 = tested on: CP291
Summary of the method: as §1

CP297 = tested on: CP297
Summary of the method: as §1

CP305 = tested on: CP305
Summary of the method: as §1

CP315 = tested on: CP315
Summary of the method: as §1

Measured: Potency

COc1ccc2c(c1)C(=O)N(CCc1ccc(S(=O)(=O)NC(=O)NC3CCCCC3)cc1)C(=O)C2(C)C
inactive: all assays above

O=C(O)c1ccccc1-c1ccc(C(F)(F)F)cc1
inactive: all assays above

CC(=O)c1ccc2c(c1)N(CCCN(C)C)c1ccccc1S2
inactive: all assays above

Cc1ncc(COP(=O)(O)O)c(C=O)c1O
inactive: all assays above

CC(=O)Oc1ccc(C2(c3ccc(OC(C)=O)cc3)C(=O)Nc3ccccc32)cc1
inactive: all assays above

CCCCOc1cc(C(=O)OCCN(CC)CC)ccc1N
inactive: all assays above

COc1cc2[nH]c(=O)[nH]c(=O)c2cc1OC
inactive: all assays above

CCC(=O)Nc1ccc(O)cc1
inactive: all assays above

CCOc1ccc2ccccc2c1C(=O)N[C@@H]1C(=O)N2[C@@H]1SC(C)(C)[C@@H]2C(=O)O
inactive: all assays above

NC(=O)NNc1ccccc1
inactive: all assays above

CCCCc1ncc(/C=C(\Cc2cccs2)C(=O)O)n1Cc1ccc(C(=O)O)cc1
inactive: all assays above

C[C@H](N)[C@H](O)c1cccc(O)c1
inactive: all assays above

O=C(O)CN1C(=O)c2cccc3cccc(c23)C1=O
inactive: all assays above

C=Cc1c(C)c2cc3[nH]c(cc4nc(cc5nc(cc1[nH]2)C(C)=C5CCC(=O)O)C(CCC(=O)O)=C4C)c(C)c3C=C
inactive: all assays above
